Experimental data reported in PubChem BioAssay (EPA / NIEHS).
Records with an inconclusive call do not appear. Calls of active or inactive are those of the source. The calls were made as follows, unless noted: active = hit-call score of the fitted dose curve at least 0.9, where 1 is the maximum; inactive = score below 0.9.

Assays:
[1] = molecular target: Bile acid receptor (Homo sapiens) (UniProt Q96RI1); experiment: ATG_FXR_TRANS: Attagene TRANS-FACTORIAL HepG2 Assay for Farnesoid X Receptor (FXR) (AID 2282979; active = hit-call score of the fitted dose curve at least 0.9, where 1 is the maximum;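 also: hits raise reporter mRNA above DMSO so AC50 marks FXR activation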); conditions: HepG2 Attagene TRANS FXR-GAL4 reporter transcription
Sequence of Bile acid receptor (Homo sapiens) (Q96RI1 whole entry, looked up, the tested form may be a part): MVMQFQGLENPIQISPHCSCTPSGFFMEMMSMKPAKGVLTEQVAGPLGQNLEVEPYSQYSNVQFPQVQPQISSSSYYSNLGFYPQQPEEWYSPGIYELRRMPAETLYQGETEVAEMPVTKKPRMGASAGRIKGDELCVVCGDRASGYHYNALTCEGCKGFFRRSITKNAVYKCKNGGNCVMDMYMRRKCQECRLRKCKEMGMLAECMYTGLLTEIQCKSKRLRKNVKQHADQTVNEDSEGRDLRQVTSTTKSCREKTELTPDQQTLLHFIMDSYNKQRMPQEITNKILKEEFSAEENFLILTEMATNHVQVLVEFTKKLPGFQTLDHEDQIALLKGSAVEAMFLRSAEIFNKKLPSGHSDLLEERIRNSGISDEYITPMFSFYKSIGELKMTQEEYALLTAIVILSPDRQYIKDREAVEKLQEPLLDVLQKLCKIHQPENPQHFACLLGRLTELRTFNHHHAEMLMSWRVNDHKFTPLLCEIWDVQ
Summary of the method: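 After 24 h chemical treatment of transfected HepG2 cells, GAL4-UAS reporter transcripts driven by an exogenous FXR-GAL4 fusion were measured by RT-PCR and capillary electrophoresis. Increases over DMSO were fitted.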

[2] = molecular target: Oxysterols receptor LXR-alpha (Homo sapiens) (UniProt Q13133); experiment: ATG_LXRa_TRANS: Attagene TRANS-FACTORIAL HepG2 Assay for human Liver X Receptor alpha (LXRa) (AID 2282980; active = hit-call score of the fitted dose curve at least 0.9, where 1 is the maximum); conditions: HepG2 Attagene TRANS reporter, LXRa transactivation
Sequence of Oxysterols receptor LXR-alpha (Homo sapiens) (Q13133 whole entry, looked up, the tested form may be a part): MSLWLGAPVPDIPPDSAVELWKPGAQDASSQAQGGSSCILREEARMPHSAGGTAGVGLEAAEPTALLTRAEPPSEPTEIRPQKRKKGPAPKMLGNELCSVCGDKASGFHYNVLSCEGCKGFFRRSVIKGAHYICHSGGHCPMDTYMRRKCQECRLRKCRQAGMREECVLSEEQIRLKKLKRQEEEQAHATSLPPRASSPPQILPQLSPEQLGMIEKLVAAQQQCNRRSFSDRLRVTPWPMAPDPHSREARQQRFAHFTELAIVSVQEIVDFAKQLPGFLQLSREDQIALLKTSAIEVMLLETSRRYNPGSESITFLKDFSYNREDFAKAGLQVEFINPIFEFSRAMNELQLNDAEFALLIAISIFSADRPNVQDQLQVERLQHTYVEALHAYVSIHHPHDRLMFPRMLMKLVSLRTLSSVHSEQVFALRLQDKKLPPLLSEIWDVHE
Summary of the method: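 In this multiplexed TRANS system, compounds act on HepG2 cells carrying GAL4-UAS reporter units and a receptor-GAL4 fusion for 24 h. Induced reporter RNA is amplified, fluorescently labelled and sized by capillary electrophoresis, with DMSO as baseline.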

[3] = molecular target: Oxysterols receptor LXR-beta (Homo sapiens) (UniProt P55055); experiment: ATG_LXRb_TRANS: Attagene TRANS-FACTORIAL HepG2 Assay for human Liver X Receptor beta (LXRb) (AID 2282981; active = hit-call score of the fitted dose curve at least 0.9, where 1 is the maximum); conditions: HepG2 Attagene TRANS GAL4-LXRb reporter, mRNA
Sequence of Oxysterols receptor LXR-beta (Homo sapiens) (P55055 whole entry, looked up, the tested form may be a part): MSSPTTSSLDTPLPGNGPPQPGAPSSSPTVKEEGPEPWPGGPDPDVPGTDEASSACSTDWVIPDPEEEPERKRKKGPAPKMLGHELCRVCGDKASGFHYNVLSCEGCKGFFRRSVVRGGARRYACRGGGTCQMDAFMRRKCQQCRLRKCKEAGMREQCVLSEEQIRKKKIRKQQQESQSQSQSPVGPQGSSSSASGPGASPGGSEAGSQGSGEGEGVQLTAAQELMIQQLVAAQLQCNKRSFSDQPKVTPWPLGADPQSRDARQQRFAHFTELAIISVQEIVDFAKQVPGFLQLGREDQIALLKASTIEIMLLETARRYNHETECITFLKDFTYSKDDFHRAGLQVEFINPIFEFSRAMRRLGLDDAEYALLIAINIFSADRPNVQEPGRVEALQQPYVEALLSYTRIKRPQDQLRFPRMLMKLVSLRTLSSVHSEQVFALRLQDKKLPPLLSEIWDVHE
Summary of the method: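 After 24 h chemical treatment of transfected HepG2 cells carrying exogenous NR-Gal4 chimeras, reporter mRNA was quantified by fluorescent RT-PCR and capillary electrophoresis; activity taken as increase over DMSO controls.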

[4] = ATG_M_32_TRANS: Attagene TRANS-FACTORIAL HepG2 Assay for M32 Transcription Factor (Internal Marker) (AID 2282984; active = hit-call score of the fitted dose curve at least 0.9, where 1 is the maximum;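 also: transcript level of a background control reporter unit measured by RT-PCR and capillary electrophoresis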); conditions: HepG2 Attagene TRANS M32 internal marker reporter
Summary of the method: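 Internal background reporter in transfected HepG2: after 24 h chemical exposure, RNA reverse-transcribed, reporter cDNA amplified, fluorescently labelled and HpaI-cut, then sized by capillary electrophoresis. Gain of signal fitted against DMSO control.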

[5] = molecular target: Transcriptional activator Myb (Homo sapiens) (UniProt P10242); experiment: ATG_Myb_CIS: Attagene CIS-FACTORIAL HepG2 Assay for human Myeloblastosis (Myb) Proto-Oncogene Transcription Factor (AID 2282986); conditions: HepG2 Attagene CIS-FACTORIAL Myb reporter transcription; actives raise or lower the signal
Sequence of Transcriptional activator Myb (Homo sapiens) (P10242 whole entry, looked up): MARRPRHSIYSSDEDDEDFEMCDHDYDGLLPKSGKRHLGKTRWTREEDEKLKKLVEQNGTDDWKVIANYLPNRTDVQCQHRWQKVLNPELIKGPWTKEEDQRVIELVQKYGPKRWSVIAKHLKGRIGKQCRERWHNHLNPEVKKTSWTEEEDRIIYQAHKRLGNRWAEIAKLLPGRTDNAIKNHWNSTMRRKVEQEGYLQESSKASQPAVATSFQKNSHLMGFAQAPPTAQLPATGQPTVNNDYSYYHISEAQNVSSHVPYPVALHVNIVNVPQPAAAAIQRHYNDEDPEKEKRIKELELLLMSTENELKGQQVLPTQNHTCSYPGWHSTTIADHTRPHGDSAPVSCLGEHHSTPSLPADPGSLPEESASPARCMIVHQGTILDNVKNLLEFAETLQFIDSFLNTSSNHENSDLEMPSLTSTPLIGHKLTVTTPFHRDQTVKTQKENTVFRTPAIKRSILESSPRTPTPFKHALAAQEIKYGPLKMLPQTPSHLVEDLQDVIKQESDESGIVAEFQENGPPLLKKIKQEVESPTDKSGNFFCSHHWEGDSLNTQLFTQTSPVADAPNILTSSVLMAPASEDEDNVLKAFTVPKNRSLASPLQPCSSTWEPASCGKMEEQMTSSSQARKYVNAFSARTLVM
Summary of the method: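 Reporter mRNA is quantified by RT-PCR and capillary electrophoresis 24 h after dosing HepG2 cells transfected with cis-regulated reporter units, which track endogenous transcription factor activity. Gain and loss of signal are fitted versus DMSO baseline.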

[6] = molecular target: Nuclear respiratory factor 1 (Homo sapiens) (UniProt Q16656); experiment: ATG_NRF1_CIS: Attagene CIS-FACTORIAL HepG2 Assay for human Nuclear Respiratory Factor 1 (NRF1) Orphan Gene (AID 2282987); conditions: HepG2 NRF1 cis-element reporter, Attagene multiplex; actives raise or lower the signal
Sequence of Nuclear respiratory factor 1 (Homo sapiens) (Q16656 whole entry, looked up): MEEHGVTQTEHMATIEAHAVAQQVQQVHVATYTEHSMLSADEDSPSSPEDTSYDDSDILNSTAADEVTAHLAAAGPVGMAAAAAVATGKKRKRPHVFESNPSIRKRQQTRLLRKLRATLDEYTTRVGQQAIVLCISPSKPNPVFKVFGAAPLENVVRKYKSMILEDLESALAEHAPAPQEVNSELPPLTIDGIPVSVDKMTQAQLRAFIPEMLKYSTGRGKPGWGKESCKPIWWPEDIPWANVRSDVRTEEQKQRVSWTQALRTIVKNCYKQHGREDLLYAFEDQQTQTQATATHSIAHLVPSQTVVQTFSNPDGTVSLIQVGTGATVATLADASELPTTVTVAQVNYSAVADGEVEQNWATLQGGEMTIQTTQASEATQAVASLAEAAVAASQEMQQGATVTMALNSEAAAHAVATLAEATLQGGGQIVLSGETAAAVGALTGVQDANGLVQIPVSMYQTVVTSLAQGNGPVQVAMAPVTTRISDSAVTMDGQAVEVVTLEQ
Summary of the method: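 Endogenous NRF1-driven reporter transcription in transfected HepG2 cells after 24 h treatment. Readout: RT-PCR products, 6-FAM labelled and resolved by capillary electrophoresis; changes fitted both directions relative to DMSO.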

[7] = ATG_NFI_CIS: Attagene CIS-FACTORIAL HepG2 Assay for human Nuclear Factor I (NFI) (AID 2282989); conditions: HepG2 cis-regulatory reporter, NFI response element transcription; actives raise or lower the signal
Summary of the method: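 Reporter transcripts were measured by RT-PCR with fluorescent primer extension and capillary electrophoresis 24 h post-treatment. HepG2 cells carried transiently transfected cis-regulated reporter constructs reporting endogenous factor activity; gain or loss fitted against DMSO baseline.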

[8] = molecular target: Myc proto-oncogene protein (Homo sapiens) (UniProt P01106); experiment: ATG_Myc_CIS: Attagene CIS-FACTORIAL HepG2 Assay for human Myelocytomatosis (Myc) Proto-Oncogene Transcription Factor (AID 2282990); conditions: HepG2, Attagene cis-reporter transcription factor activity; actives raise or lower the signal
Sequence of Myc proto-oncogene protein (Homo sapiens) (P01106 whole entry, looked up): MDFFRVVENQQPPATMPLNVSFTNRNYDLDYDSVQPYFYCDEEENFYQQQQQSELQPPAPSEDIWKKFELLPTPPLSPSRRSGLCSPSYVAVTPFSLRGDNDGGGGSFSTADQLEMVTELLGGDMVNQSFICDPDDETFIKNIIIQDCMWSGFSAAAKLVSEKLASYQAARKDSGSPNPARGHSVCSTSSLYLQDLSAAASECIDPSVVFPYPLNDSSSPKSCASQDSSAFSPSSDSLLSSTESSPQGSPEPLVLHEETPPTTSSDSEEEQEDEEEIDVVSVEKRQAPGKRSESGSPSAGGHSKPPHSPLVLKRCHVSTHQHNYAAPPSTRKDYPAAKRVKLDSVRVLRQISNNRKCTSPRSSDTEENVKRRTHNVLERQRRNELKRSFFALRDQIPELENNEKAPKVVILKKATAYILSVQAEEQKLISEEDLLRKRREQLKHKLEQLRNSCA
Summary of the method: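 Cells of the HepG2 human liver line bear multiple cis-driven reporter transcription units. Reporter mRNA after 24 h exposure is reverse-transcribed, amplified, labelled and resolved by capillary electrophoresis, with gain- or loss-of-signal fitting relative to DMSO.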

[9] = ATG_NRF2_ARE_CIS: Attagene CIS-FACTORIAL HepG2 Assay for human Nuclear Factor Erythroid 2 Related Factor 2 (NFR2) response to Antioxidant Response Elements (ARE) (AID 2282992); conditions: HepG2 Attagene ARE/NRF2 reporter, transcription factor activity; actives raise or lower the signal
Summary of the method: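 Endogenous transcription factor activity read out as reporter transcript levels (RT-PCR plus capillary electrophoresis, fluorescence) in transiently transfected HepG2 cells. Measured at 24 h after dosing; gain or loss of signal fitted versus DMSO.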

[10] = ATG_Oct_MLP_CIS: Attagene CIS-FACTORIAL HepG2 Assay for human Octamer-Binding Transcription Factor (Oct) (AID 2282993); conditions: HepG2 Attagene cis-factorial Oct reporter, mRNA; actives raise or lower the signal
Summary of the method: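 Readout is reporter transcript level from RT-PCR with fluorescent primer extension and capillary electrophoresis, fitted in both directions against DMSO. Transfected HepG2 reporter units report endogenous factor activity after 24 h dosing.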

[11] = molecular target: Cellular tumor antigen p53 (Homo sapiens) (UniProt P04637); experiment: ATG_p53_CIS: Attagene CIS-FACTORIAL HepG2 Assay for human p53 Transcription Factor (AID 2282994); conditions: HepG2 p53 cis-element reporter, Attagene mRNA; actives raise or lower the signal
Sequence of Cellular tumor antigen p53 (Homo sapiens) (P04637 whole entry, looked up): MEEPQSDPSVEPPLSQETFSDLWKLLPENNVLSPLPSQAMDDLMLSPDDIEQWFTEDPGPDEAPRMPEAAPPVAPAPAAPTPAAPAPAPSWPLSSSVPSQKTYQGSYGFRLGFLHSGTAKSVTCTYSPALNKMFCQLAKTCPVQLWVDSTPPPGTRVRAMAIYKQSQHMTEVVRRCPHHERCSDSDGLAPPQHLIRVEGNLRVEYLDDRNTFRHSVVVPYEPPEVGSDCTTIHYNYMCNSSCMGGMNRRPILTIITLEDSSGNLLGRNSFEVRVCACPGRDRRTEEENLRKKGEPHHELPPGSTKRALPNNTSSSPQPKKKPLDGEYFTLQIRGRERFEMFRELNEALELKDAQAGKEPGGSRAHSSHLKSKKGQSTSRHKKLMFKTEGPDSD
Summary of the method: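 Endogenous p53 activity read in transiently transfected HepG2 from a cis-element-driven reporter transcript after 24 h exposure. RNA reverse-transcribed, PCR-amplified, fluorescently labelled and sized by capillary electrophoresis; gain or loss fitted against DMSO baseline.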

[12] = BSK_3C_TissueFactor: BioMAP Diversity Plus: 3C Assay for Tissue Factor Biomarker Activity (AID 2282997); conditions: BioMAP 3C HUVEC, tissue factor biomarker readout; actives raise or lower the signal
Summary of the method: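 In this endothelial system, HUVEC are treated for 24 h and Tissue Factor is assessed by ELISA, normalised to DMSO.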

[13] = BSK_3C_uPAR: BioMAP Diversity Plus: 3C Assay for Urokinase-type plasminogen activator receptor (uPAR) Biomarker Activity (AID 2282998); conditions: BioMAP 3C HUVEC, uPAR biomarker ELISA; actives raise or lower the signal
Summary of the method: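 Cell-surface uPAR on HUVEC (3C system) read by ELISA at 24 h post-treatment, with DMSO as baseline and fitting in both directions. Parallel cultures stained with SRB to flag overt cytotoxicity.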

[14] = BSK_3C_VCAM1: BioMAP Diversity Plus: 3C Assay for Vascular cell adhesion molecule 1 (VCAM1) Biomarker Activity (AID 2282999); conditions: BioMAP 3C HUVEC, VCAM1 ELISA, cytokine-stimulated; actives raise or lower the signal
Summary of the method: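 Activity fitted in both directions relative to DMSO, with ELISA measurement of the surface marker on primary HUVEC (3C) at 24 h post-treatment; parallel SRB staining (0.1% SRB, TCA-fixed, 560 nm) flagged overt cytotoxicity.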

[15] = BSK_4H_Eotaxin3: BioMAP Diversity Plus: 4H Assay for Eotaxin 3 Biomarker Activity (AID 2283000); conditions: primary human endothelial cells (HUVEC); actives raise or lower the signal;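 also: CCL26 protein level quantified by ELISA in parallel with SRB cytotoxicity check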
Summary of the method: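 ELISA quantitation of CCL26 (Eotaxin-3) protein from chemically dosed human vascular endothelial cells at 24 h; increases and decreases both scored relative to DMSO-treated baseline.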

[16] = molecular target: Hepatocyte nuclear factor 4-alpha (Homo sapiens) (UniProt P41235); experiment: ATG_HNF4a_TRANS: Attagene TRANS-FACTORIAL HepG2 Assay for human Hepatocyte Nuclear Factor 4 alpha (HNF4a) (AID 2282982; active = hit-call score of the fitted dose curve at least 0.9, where 1 is the maximum); conditions: HepG2 HNF4a transactivation reporter, mRNA readout
Sequence of Hepatocyte nuclear factor 4-alpha (Homo sapiens) (P41235 whole entry, looked up, the tested form may be a part): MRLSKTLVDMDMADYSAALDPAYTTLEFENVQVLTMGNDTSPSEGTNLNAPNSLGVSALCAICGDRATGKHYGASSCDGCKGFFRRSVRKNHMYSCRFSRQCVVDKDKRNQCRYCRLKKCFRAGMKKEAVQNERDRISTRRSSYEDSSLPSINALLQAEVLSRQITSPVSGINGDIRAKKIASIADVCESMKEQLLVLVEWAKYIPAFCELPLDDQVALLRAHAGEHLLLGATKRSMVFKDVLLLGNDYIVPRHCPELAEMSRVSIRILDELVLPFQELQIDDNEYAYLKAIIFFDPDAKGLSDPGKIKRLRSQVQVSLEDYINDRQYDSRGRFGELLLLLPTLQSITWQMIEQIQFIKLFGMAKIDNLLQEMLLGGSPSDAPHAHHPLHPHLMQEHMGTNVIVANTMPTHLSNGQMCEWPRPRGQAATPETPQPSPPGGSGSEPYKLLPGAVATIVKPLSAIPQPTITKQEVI
Summary of the method: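 Activity of an exogenous HNF4a–Gal4 fusion scored as induced GAL4-UAS reporter transcripts after 24 h chemical exposure of transfected human HepG2 cells. Read-out via RT-PCR with 6-FAM labelling and capillary electrophoresis; rise over DMSO baseline.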

[17] = ATG_M_06_TRANS: Attagene TRANS-FACTORIAL HepG2 Assay for M06 Transcription Factor (Internal Marker) (AID 2282983; active = hit-call score of the fitted dose curve at least 0.9, where 1 is the maximum); conditions: HepG2 Attagene TRANS M06 internal marker reporter
Summary of the method: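 Multi-reporter-transfected HepG2, 24 h treatment; reporter transcripts quantified via RT-PCR, primer-extension labelling and CE. DMSO-normalized gain-of-signal fit.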

[18] = molecular target: Nuclear receptor subfamily 4 group A member 2 (Homo sapiens) (UniProt P43354); experiment: ATG_NURR1_TRANS: Attagene TRANS-FACTORIAL HepG2 Assay for human Nuclear Receptor Related Protein 1 (NURR1) (AID 2282985; active = hit-call score of the fitted dose curve at least 0.9, where 1 is the maximum); conditions: HepG2 Attagene TRANS reporter, mRNA readout
Sequence of Nuclear receptor subfamily 4 group A member 2 (Homo sapiens) (P43354 whole entry, looked up, the tested form may be a part): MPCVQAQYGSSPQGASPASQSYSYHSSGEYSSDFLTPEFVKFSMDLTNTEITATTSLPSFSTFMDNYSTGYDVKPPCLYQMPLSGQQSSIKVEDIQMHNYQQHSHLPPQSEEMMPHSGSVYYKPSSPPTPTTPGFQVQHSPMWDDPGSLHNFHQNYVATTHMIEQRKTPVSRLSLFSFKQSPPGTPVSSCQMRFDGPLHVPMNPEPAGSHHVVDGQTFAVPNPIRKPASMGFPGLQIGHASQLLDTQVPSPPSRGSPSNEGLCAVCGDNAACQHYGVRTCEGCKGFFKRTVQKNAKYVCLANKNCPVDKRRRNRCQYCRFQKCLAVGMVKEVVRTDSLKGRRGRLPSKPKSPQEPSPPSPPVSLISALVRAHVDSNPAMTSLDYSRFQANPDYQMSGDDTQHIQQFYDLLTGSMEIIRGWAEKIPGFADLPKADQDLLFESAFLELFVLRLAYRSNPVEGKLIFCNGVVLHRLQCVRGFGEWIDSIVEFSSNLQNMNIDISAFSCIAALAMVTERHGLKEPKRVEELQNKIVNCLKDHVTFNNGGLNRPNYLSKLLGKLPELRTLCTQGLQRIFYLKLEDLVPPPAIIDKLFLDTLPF
Summary of the method: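 Reporter transcript induction, measured by RT-PCR with fluorescent labelling, HpaI digestion and capillary electrophoresis, after 24 hr dosing of human HepG2 cells transiently expressing an exogenous NR-Gal4 fusion with GAL4-UAS-driven reporters; DMSO as baseline.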

[19] = ATG_NF_kB_CIS: Attagene CIS-FACTORIAL HepG2 Assay for human Nuclear Factor Kappa B (NF-kB) (AID 2282991); conditions: HepG2 Attagene cis-factorial NF-kB reporter mRNA; actives raise or lower the signal
Summary of the method: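 Readout is reporter transcript level, gain or loss versus DMSO, measured 24 h post-dose via RT-PCR, fluorescent labelling and capillary electrophoresis. Human HepG2 liver cells carried transiently transfected CIS reporter constructs reflecting endogenous factors.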

Measured: AC50

CCCCCCCCCCCCCCCC(=O)OC/C=C(C)/C=C/C=C(C)/C=C/C1=C(C)CCCC1(C)C
active: [9] 23.9 µM | [14] 20 µM
not listed: [16] | [17] | [18] | [19]
inactive: all other assays above

N#Cc1cscn1
not listed: [3] | [4] | [12] | [13] | [14] | [15]
inactive: all other assays above

Oc1ccc2cc(SSc3ccc4cc(O)ccc4c3)ccc2c1
active: [9] 8.28 µM | [10] 39.9 µM
inactive: [1] | [2] | [3] | [17] | [4] | [5] | [6] | [8] | [19]

CC(C)CC(C)CC(O)CC(C)C (configuration not stated)
active: [9] 100 µM
not listed: [12] | [13] | [14] | [15] | [16] | [17]
inactive: all other assays above

Cc1ccc(N)c(S(=O)(=O)O)c1
not listed: [4] | [9] | [12] | [13] | [14] | [15] | [18]
inactive: all other assays above

O=C1CCCC=CCCCCCCCCCC1
active: [18] 26.5 µM | [9] 45.7 µM
not listed: [3] | [4] | [12] | [13] | [14] | [15] | [16]
inactive: all other assays above

CCOC(=O)COC(=O)c1cc(Oc2ccc(C(F)(F)F)cc2Cl)ccc1[N+](=O)[O-]
not listed: [3] | [12] | [13] | [14] | [15] | [16] | [17] | [19]
inactive: all other assays above

CCCCOC(=O)CCCCCCCC(=O)OCCCC
not listed: [16] | [19]
inactive: all other assays above

O=C(O)COCC(=O)O
not listed: [4] | [6] | [12] | [13] | [14] | [15] | [18]
inactive: all other assays above

[Cl][Au]([Cl])[Cl]
active: [6] 147 µM | [9] 0.156 µM
not listed: [4] | [12] | [13] | [14] | [15] | [16]
inactive: all other assays above

CCCCCCCCSCCO
active: [9] 186 µM
not listed: [6] | [12] | [13] | [14] | [15] | [16] | [18]
inactive: all other assays above

O=C(O)CCCCCCCCC(=O)O
not listed: [4] | [12] | [13] | [14] | [15] | [16] | [18]
inactive: all other assays above

C=CC(C)C#N (configuration not stated)
not listed: [3] | [4] | [12] | [13] | [14] | [15] | [16] | [18]
inactive: all other assays above

CC(C)(C)C1=CC(=O)C(C(C)(C)C)=CC1=O
inactive: [1] | [2] | [3] | [17] | [5] | [6] | [7] | [10]
active: [18] 74 µM | [8] 77.3 µM | [19] 50 µM | [11] 30.5 µM

Cc1cc(S(=O)(=O)O)ccc1N=Nc1c(O)ccc2ccccc12
not listed: [4] | [12] | [13] | [14] | [15] | [17] | [19]
inactive: all other assays above

CCCCCCC(O)CCCCCCCCCCC(=O)O (configuration not stated)
active: [9] 27.3 µM
inactive: [1] | [2] | [3] | [17] | [18] | [5] | [6] | [8] | [10]

CC=Cc1ccc(OC)c(OC)c1
inactive: [1] | [2] | [4] | [5] | [6] | [7] | [8] | [19] | [10] | [11]

CN(C)CCOC(C)(c1ccccc1)c1ccccn1 (configuration not stated)
not listed: [4] | [12] | [13] | [14] | [15] | [16] | [18] | [19]
inactive: all other assays above

CC1(C)COCN1
not listed: [12] | [13] | [14] | [15] | [17] | [18]
inactive: all other assays above

CSc1c(Cl)c(Cl)c(Cl)c(Cl)c1Cl
inactive: [1] | [2] | [3] | [17] | [4] | [19] | [11]
active: [18] 26.9 µM | [6] 169 µM | [7] 154 µM | [8] 167 µM | [9] 48.4 µM | [10] 139 µM

CC(=O)O[C@@H]1CC2CCC1(C)C2(C)C (some centres not stated)
not listed: [6] | [12] | [13] | [14] | [15] | [16] | [17]
inactive: all other assays above
